# Results filed as inconclusive are left out. Values without a mark were called inactive. The source made the active and inactive calls. Calls follow the shape of the dose curve; as a rule, active = well fitted inhibition curve with a large enough effect; inconclusive = small, poorly fitted or top-dose-only effect; inactive = flat fitted curve, though single readings scatter.
# Target: Luciferin 4-monooxygenase (Photinus pyralis) (UniProt P08659)
# Test: Biochemical firefly luciferase enzyme assay for NPC (AID 624030); also: nearly all actives have a fitted effect of over 70% in size;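 as to activity change, negative = inhibition: purified P. pyralis luciferase at 10 nM with luciferin and ATP substrate; 0% = DMSO and -100% = full luciferase inhibition by PTC124 control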
# Conditions: purified P. pyralis luciferase, luminescence, 5 min; series mostly up to 58.6 µM; activity change, negative = inhibition: at the top concentration
# How it was run: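 Counter-screen for direct inhibition of the luciferase enzyme by approved-drug library compounds, run at 10 nM enzyme in 50 mM Tris acetate (final). Luminescence was read within 5 min of enzyme-buffer addition and normalized to PTC124 versus DMSO (0%).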
# Potency is read from the fitted curve at half-maximal effect.
# Luciferin 4-monooxygenase (Photinus pyralis), sequence (P08659 whole entry, looked up): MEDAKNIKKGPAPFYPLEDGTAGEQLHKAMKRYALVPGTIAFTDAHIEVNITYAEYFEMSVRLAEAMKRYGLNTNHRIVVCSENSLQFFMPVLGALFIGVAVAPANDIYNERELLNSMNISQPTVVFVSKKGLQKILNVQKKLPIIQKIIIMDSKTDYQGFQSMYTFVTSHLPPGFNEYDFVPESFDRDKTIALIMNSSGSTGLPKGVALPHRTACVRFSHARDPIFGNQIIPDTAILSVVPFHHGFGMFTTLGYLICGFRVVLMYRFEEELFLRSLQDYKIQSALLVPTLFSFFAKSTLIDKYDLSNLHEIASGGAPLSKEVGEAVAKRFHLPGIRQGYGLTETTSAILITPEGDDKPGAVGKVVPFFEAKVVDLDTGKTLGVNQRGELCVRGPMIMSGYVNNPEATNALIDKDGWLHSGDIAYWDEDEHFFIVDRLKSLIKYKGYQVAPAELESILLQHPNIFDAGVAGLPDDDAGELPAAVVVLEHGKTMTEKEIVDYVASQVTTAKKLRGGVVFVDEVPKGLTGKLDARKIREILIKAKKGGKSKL
SMILES,"activity change, negative = inhibition",Potency
CN[C@H]1C[C@@H](N)[C@H](O)[C@@H](O[C@@H]2O[C@H](CO)[C@H](O)[C@@H]3O[C@]4(O[C@@H]23)O[C@H]([C@@H](N)CO)[C@H](O)[C@@H](O)[C@H]4O)[C@@H]1O,5.77%,–
CC(C)=CCN1CC[C@@]2(C)c3cc(O)ccc3C[C@@H]1C2C (some centres not stated),-2.43% [at 123 µM],–
CCNC(C)Cc1ccc2c(c1)OCO2 (configuration not stated),2.81% [at 123 µM],–
CC(=O)[C@@]1(O)CC[C@@H]2[C@@H]3CCC4=CC(=O)CC[C@]4(C)[C@]3(F)[C@@H](O)C[C@@]21C,-3.27%,–
O=C1OC(c2cc(I)c(O)c(I)c2)(c2cc(I)c(O)c(I)c2)c2ccccc21,–,32.2 µM (active)
C[C@]12CCC3[C@@H](CCC4=CC(=O)CC[C@@]43C)C1CCC2OC(=O)CCc1ccccc1 (some centres not stated),-2.57% [at 123 µM],–
Cc1ccc2c(c1)[C@]13CCCC[C@@H]1[C@@H](C2)N(C)CC3,2.01%,–
C[C@]12CCC3C(CCC4=CC(=O)CC[C@@H]43)C1CCC2O (some centres not stated),0.957%,–
CN1CC[C@]23c4c5ccc(O)c4OC2C(O)CCC3[C@H]1C5 (some centres not stated),-0.535% [at 123 µM],–
C=CCC1(O)CCC2C3CCC4=CC(=O)CCC4=C3C=CC21C (configuration not stated),-1.05%,–
Cc1c(N)nc([C@@H](CC(N)=O)NC[C@H](N)C(N)=O)nc1C(=O)N[C@H](C(=O)N[C@H](C)[C@H](O)[C@H](C)C(=O)N[C@@H](C(=O)NCCc1nc(-c2nc(C(=O)NCCC[S+](C)C)cs2)cs1)[C@H](C)O)[C@H](O[C@@H]1O[C@@H](CO)[C@@H](O)[C@H](O)[C@@H]1O[C@H]1O[C@H](CO)[C@H](O)[C@H](OC(N)=O)[C@@H]1O)c1cnc[nH]1,-2.86%,–
CCON=C(CC)C1=C(O)CC(c2c(C)cc(C)cc2C)CC1=O (configuration not stated),-5.34% [at 123 µM],–
CC1(O)CCC2C3CCC4=CC(=O)CCC4(C)C3(F)C(O)CC21C (configuration not stated),0.526%,–
CC12CCC(=O)CC1CCC1C2CCC2(C)C1CCC2(C)O (configuration not stated),-1.77%,–
Oc1ccc2c3c1O[C@H]1[C@@H](O)C=CC4[C@@H](C2)NCC[C@@]341 (some centres not stated),-4.93%,–
CC(=O)OC1CC(OC2C(O)CC(OC3C(O)CC(O[C@H]4CC[C@]5(C)C6CC[C@]7(C)[C@@H](C8=CC(=O)OC8)[C@@H](O)C[C@]7(O)[C@@H]6CC[C@@H]5C4)OC3C)OC2C)OC(C)C1OC1OC(CO)C(O)C(O)C1O (some centres not stated),-4.59%,–
C[C@H]1[C@@H]2Cc3ccc(O)cc3[C@]1(C)CCN2CCc1ccccc1,3.58% [at 123 µM],–
CC[C@H](OC(C)=O)C(C[C@H](C)NC)(c1ccccc1)c1ccccc1,3.4% [at 123 µM],–
C[C@H]1[C@@H]2Cc3ccc(O)cc3[C@]1(C)CCN2C,3.11% [at 288 µM],–
CC(C)=CCN1CC[C@@]2(C)c3cc(O)ccc3C[C@H]1[C@@H]2C,0.692% [at 123 µM],–
CC(C)CC1C(=O)N2CCCC2C2(O)OC(NC(=O)C3CC4c5cccc6[nH]cc(c56)CC4N(C)C3)(C(C)C)C(=O)N12 (configuration not stated),-1.5%,–
CN1CC[C@]23c4c5ccc(O)c4OC2C(O)C=CC3[C@H]1C5 (some centres not stated),-4.14% [at 123 µM],–
COc1ccc2c3c1OC1C(O)C=CC4[C@@H](C2)NCC[C@]314 (some centres not stated),-0.56% [at 123 µM],–
C=CCC1(C(C)CCC)C(=O)NC(=O)NC1=O (configuration not stated),1.62% [at 123 µM],–
C[N+]1(CCF)[C@@H]2CC[C@@H]1CC(OC(=O)C(O)(c1ccccc1)c1ccccc1)C2 (some centres not stated),3%,–
CC(=O)Oc1ccc2c3c1OC1C(OC(C)=O)C=CC4[C@@H](C2)N(C)CC[C@]314 (some centres not stated),0.983% [at 123 µM],–
Oc1ccc2c3c1OC1C(O)C=CC4[C@@H](C2)NCC[C@]314 (some centres not stated),0.631% [at 123 µM],–

# Reference: PubChem BioAssay (NCATS)
